697 NFkB inh: lowers PMA/ionomycin-induced NF-kB signal in 697 B cells; 697 B-cell NF-kB luciferase reporter, 16 h; inhibition, % at 4 µM; hit rate 0.33% among 330,000; AID 435022; in the data active = inhibition above about 35%
Gli-Sufu block: Gli-Sufu pathway antagonism. Sufu-KO-LIGHT fibroblasts, Gli luciferase reporter luminescence. inhibition, % at 5 µM. hit rate 0.74% among 340,000;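 active = inhibition above about 55%, limit read from the data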;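 note: 0% = DMSO-treated cells and 100% = wells with medium but no cells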
Mdm2-MdmX inh: disrupts the human Mdm2-MdmX interaction; O15151+Q00987; SaOS-2 split-luciferase Mdm2/MdmX complementation, luminescence; inhibition, % at 8 µM; hit rate 3% among 330,000; AID 485346;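 active = inhibition of at least 50% at 8 µM in the primary screen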
Target sequence (O15151 whole entry, looked up): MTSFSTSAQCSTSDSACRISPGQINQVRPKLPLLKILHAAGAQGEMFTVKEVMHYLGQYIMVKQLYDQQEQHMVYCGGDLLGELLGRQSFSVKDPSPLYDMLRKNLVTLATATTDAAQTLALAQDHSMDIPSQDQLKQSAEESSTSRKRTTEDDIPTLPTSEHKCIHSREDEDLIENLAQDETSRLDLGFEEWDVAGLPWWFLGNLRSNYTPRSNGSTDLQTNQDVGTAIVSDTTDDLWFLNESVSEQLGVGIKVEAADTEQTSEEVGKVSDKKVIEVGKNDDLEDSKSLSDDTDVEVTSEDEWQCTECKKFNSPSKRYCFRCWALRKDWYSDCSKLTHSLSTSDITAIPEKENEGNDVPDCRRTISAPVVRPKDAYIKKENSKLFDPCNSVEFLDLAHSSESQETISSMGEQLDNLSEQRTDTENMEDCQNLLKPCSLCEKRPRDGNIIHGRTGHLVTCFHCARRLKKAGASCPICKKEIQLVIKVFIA
Target sequence (Q00987 whole entry, looked up): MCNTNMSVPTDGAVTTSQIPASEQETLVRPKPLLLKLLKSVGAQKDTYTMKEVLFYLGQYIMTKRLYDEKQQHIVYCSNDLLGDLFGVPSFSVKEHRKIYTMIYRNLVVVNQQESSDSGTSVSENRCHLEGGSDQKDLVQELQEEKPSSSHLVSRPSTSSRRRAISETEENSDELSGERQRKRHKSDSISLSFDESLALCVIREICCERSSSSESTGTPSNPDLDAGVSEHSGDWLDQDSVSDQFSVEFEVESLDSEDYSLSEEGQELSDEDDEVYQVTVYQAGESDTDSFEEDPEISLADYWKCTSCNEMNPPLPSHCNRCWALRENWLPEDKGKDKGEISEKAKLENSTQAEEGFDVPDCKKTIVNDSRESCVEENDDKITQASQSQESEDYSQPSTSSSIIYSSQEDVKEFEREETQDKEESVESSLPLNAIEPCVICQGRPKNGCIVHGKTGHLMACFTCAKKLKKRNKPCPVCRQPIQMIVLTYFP
KLF5 inhibitor: inhibitors of KLF5 expression; AID 1700; inhibition, % at 5 µM; DLD-1 KLF5 promoter-luciferase reporter, luminescence; hit rate 0.23% among 290,000;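 active = inhibition above a per-plate limit of that plate's mean compound inhibition plus 3 SD, cut at about 60% in these data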;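 note: 0% = DMSO wells and 100% = LY294002 at 200 µM; higher means less KLF5 promoter-driven luciferase light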
aSyn UTR inh: 5' untranslated region of α-synuclein, MLPCN primary screen; alpha-synuclein 5'UTR reporter, inhibitor activity; inhibition, % (tested at 7.5 µM); hit rate 0.82% among 300,000; in the data active = inhibition above about 60%; inconclusive = no clear call, values can overlap the other calls;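 note: H4 neuroglioblastoma cells stably carrying SNCA 5'UTR luciferase fusion; 0% = DMSO wells and 100% = positive control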
Jurkat NFkB inh: lowers PMA/ionomycin-induced NF-kB signal in Jurkat cells; inhibition, % at 4 µM; PMA/ionomycin-induced NF-kB luciferase reporter, luminescence; hit rate 0.53% among 330,000; AID 435003; in the data active = inhibition above about 50%
697 NFkB conf: inhibitors of the PMA/ionomycin-induced NF-kB reporter in 697 B cells, retest. AID 449746. shares compounds with 697 NFkB inh. 697 B-cell NF-kB luciferase, 16 h. inhibition, % at 4 µM. hit rate 35% among 2,000; in the data active = inhibition mostly above about 28%, no sharp cut-off; inactive = mostly below about 22%
* marks the source's active call; other numbers are inactive results; i = inactive; ? = inconclusive; nt = not tested or not shown. In the library only some 4.1% were active in any assay of this set; here they are far more common.

SMILES | 697 NFkB inh | Gli-Sufu block | Mdm2-MdmX inh | KLF5 inhibitor | aSyn UTR inh | Jurkat NFkB inh | 697 NFkB conf
COc1ccc(N=Nc2ccc(CO)cc2)cc1 | -324 | -49 | -212 | nt | -6 | -141 | -241
CS(=O)(=O)c1[nH]nc(-c2cccc(Cl)c2)c1C#N | 14 | 2 | 19 | -14 | 9 | -1 | nt
COCCN=C1N[C@@H](c2cccc(C(F)(F)F)c2)C(C(=O)OC)=C(C)N1Cc1ccccc1 | -1 | -2 | 45 | -22 | -16 | 12 | nt
COc1ccc(Nc2nnc(C)c3ccccc23)cc1C(N)=O | 3 | -1 | 10 | -15 | -55 | 5 | nt
Brc1ccccc1-n1nnc(-c2cnc3ccccc3c2)n1 | -306 | -63 | -239 | nt | 7 | -150 | -321
Cc1ncc(S(=O)(=O)c2ccc(Cl)cc2)c(-c2ccccc2)n1 | 40* | 4 | 28 | 13 | 11 | 3 | 8
COc1ccccc1/C=C1\SC(=S)N(CCC(=O)Nc2cc(C)on2)C1=O | 51* | 14 | -9 | -10 | 37 | 1 | 38*
Cc1nn(C)c(C)c1CN(C)C(=O)c1cnn2c1NC(c1ccccc1)CC2C(F)(F)F (stereo not given) | 39* | 20 | 5 | -10 | 54 | 14 | 27
CCN(CC(=O)Nc1c(F)cccc1F)C(=O)c1cc(S(=O)(=O)N(C)C)ccc1N1CCCC1 | 38* | 13 | -27 | nt | 35 | -1 | 30*
Cc1ccc(NC(=S)Nc2ccc(S(=O)(=O)Nc3ncccn3)cc2)c(C)c1 | 50* | 4 | -19 | -15 | -1 | -1 | 14
Cc1ccc2oc(/N=C(\N)NC(=O)C3CC3)nc2c1 | -265 | -93 | 8 | -14 | 5 | -23 | -325
O=C(Cc1cccc2ccccc12)NC(=S)Nc1cccc(C(=O)O)c1 | 0 | 0 | -11 | 2 | 3 | -12 | nt
Cc1ccccc1CN(C)CCS(=O)(=O)c1cc(Cl)ccc1Cl | 36* | -1 | 44 | -11 | -23 | -9 | 3
CCCOc1ccc(C(=O)Nc2ccc3c(c2)OCCO3)cc1 | -44 | -50 | -127 | -88 | -40 | -141 | nt
Nc1o[nH]c(=O)c1C1CCCCC1 | nt | -6 | nt | nt | nt | nt | nt
COc1ccc(CCNC(=O)Cn2c(=O)n(-c3cc(F)ccc3F)c(=O)c3sccc32)cc1OC | 43* | 0 | 12 | -32 | 15 | -3 | 18
CN(C)c1ccc(C(O)Cc2nc3ccccc3n2C)cc1 (stereo not given) | -269 | -22 | 5 | -82 | -97 | -107 | -289
O=C(Nc1ccc(-c2nc3ccccc3s2)cc1)C1=COCCO1 | -300 | 44 | -21 | -99 | 94* | -61 | -290
Cc1ccc(-c2nn(C)c(=O)c3ccccc23)cc1S(=O)(=O)N1CCCC1 | -18 | 14 | 38 | -9 | 6 | -5 | nt
Cc1cc(N/N=C/c2ccc(F)cc2)nc(-n2nc(C)cc2C)n1 | -13 | 4 | 13 | -2 | 9 | 4 | nt
O=C(CN1CCN(S(=O)(=O)c2ccc(Br)cc2)CC1)N/N=C/c1cccnc1 | -6 | -3 | -7 | -22 | 7 | 11 | nt
O=C(O)CCCCCn1c(SCc2cc(=O)n3ccccc3n2)nc2ccsc2c1=O | 36* | -6 | 12 | 7 | -34 | 7 | 23
COc1cccc2c1C(=O)O/C2=C/c1ccc2c(c1)OCO2 | -342 | nt | 6 | -110 | -6 | -63 | -446
COc1ccc(-c2nc(CSCC(=O)NCc3ccco3)c(C)o2)cc1 | 38* | 39 | 15 | -17 | -1 | 29 | 43*
CCCN1CCN(S(=O)(=O)c2c(C)[nH]c(C)c2C(=O)N2CCCCC2)CC1 | 0 | -9 | -1 | -42 | 15 | -1 | nt
SMILES | 697 NFkB inh | Gli-Sufu block | Mdm2-MdmX inh | KLF5 inhibitor | aSyn UTR inh | Jurkat NFkB inh | 697 NFkB conf
Cc1ccc(/C=C2\SC(=S)N(CCCC(=O)Nc3cccc(C(=O)O)c3)C2=O)cc1 | 76* | 51 | 3 | -7 | 43 | -4 | 88*
Cc1ccc(N/C=C/C(=O)c2ccc(C)cc2)cc1 | -135 | -82 | -66 | -26 | -241 | -142 | nt
COc1ccc(NS(=O)(=O)c2cc(NC(=O)c3nn(C)c(=O)c4ccccc34)ccc2OC)cc1 | 37* | -1 | 46 | 11 | 20 | 3 | 22
Cc1ccc([N+](=O)[O-])cc1NC(=O)c1ccc2c(c1)OCO2 | -6 | -7 | -10 | -26 | -21 | -12 | nt
Cc1cc(=O)oc2cc(NC(=O)C(C)N3C(=O)C4CCCCC4C3=O)ccc12 (stereo not given) | 22 | 9 | -10 | nt | nt | -6 | nt
COc1ccc(C(=O)CC(=O)C(=O)Nc2ccc([N+](=O)[O-])cc2C)cc1 | -20 | 1 | 13 | -12 | -9 | -15 | nt
O=C(OCc1ccc([N+](=O)[O-])cc1)c1cc([N+](=O)[O-])ccc1N1CCOCC1 | -18 | 9 | 35 | nt | 11 | 19 | nt
COc1cccc(NC(=O)c2ccccc2-c2ccccc2)c1 | -2 | 0 | -2 | -15 | -12 | -4 | nt
O=C(N/N=C/c1ccco1)c1cc(-c2cccc(Br)c2)nc2ccccc12 | 14 | 4 | 22 | 12 | -7 | 8 | nt
CCOC(=O)C1CCCN(Cc2nc(CC3CC3)no2)C1 (stereo not given) | 10 | 15 | 7 | 0 | -23 | -5 | nt
CN(C)S(=O)(=O)c1ccc(NC(=O)N2CCN(c3ccccc3)CC2)cc1 | 46* | 23 | 12 | -6 | 2 | -9 | 29*
O=C(Nc1nc2nc(-c3ccccc3)cc(-c3ccccc3)n2n1)c1ccco1 | 47* | -4 | 37 | -1 | 21 | 8 | 30*
COc1cccc(/C=C2\SC(=S)N(CCCC(=O)Nc3ccc(C(=O)O)cc3)C2=O)c1 | 53* | 18 | 24 | -6 | 26 | 17 | 61*
Cc1cc(-c2csc3nc[nH]c(=S)c23)cc(C)c1C | 35* | 1 | 40 | 1 | 2 | 2 | -22
O=C(c1cc2nc(-c3ccccc3)cc(C(F)(F)F)n2n1)N1CCOCC1 | 3 | -24 | 8 | -33 | -48 | -38 | nt
COc1ccc(-c2noc(CCCC(=O)NCC3CCCO3)n2)cc1 (stereo not given) | 41* | 16 | 5 | -10 | 15 | -10 | 21
Cn1cccc1CC(=O)N/N=C/C=C/c1ccco1 | 8 | -8 | 10 | -17 | -8 | 16 | nt
NC1=NC[C@H](Cc2ccc(O)cc2)N1CCc1cc(C(F)(F)F)cc(C(F)(F)F)c1 | -2 | -17 | -9 | nt | -15 | 2 | nt
Cc1cc(=O)oc2cc(OCCc3ccccc3)ccc12 | -297 | -52 | 42 | -132 | -50 | -78 | -263
Cc1ccc(-c2nn3c(C)nnc3c3ccccc23)cc1S(=O)(=O)NCc1ccccc1 | 24 | 25 | 26 | -15 | 24 | 6 | nt
COc1ccc(-c2nc(CS(=O)CC(=O)NCc3ccc(Cl)cc3)c(C)o2)cc1OC (stereo not given) | 14 | -9 | 18 | -19 | 5 | -1 | nt
C=CCC[C@H](Cc1ccc(F)cc1)C(=O)OC[C@@H](Cc1c[nH]c2ccccc12)NC(=O)[C@@H](CC=C)CC(=O)NCCO | -14 | -6 | 30 | nt | nt | -10 | nt
COC(=O)c1ccccc1S(=O)(=O)C(C)(C)C | 16 | 11 | 2 | -38 | -13 | -1 | nt
COc1ccc(C(C(=O)NCC2CCCO2)N(Cc2cccs2)C(=O)c2snc(C(N)=O)c2N)cc1OC (stereo not given) | -17 | 12 | -42 | -1 | 12 | -4 | nt
